# Experimental data taken from ChEMBL document CHEMBL3988442, “University of Dundee, Small-Polar-MMV Screening Library” (2021).
# In all, about 48,000 compounds went through this assay and about 13,000 (27%) showed an effect of 50% or more. The list shows a part of the results.
# Test system: Wolbachia pipientis
# Assay: Anti-Wolbachia Cell-Based Screen
# Assay type: functional
# Set-up: scale not given: in the data most compounds retested in dose-response had high values
# Details: 5 µM
row,SMILES,Percent Effect [%]
1,O=C1N(CCCc2ccccc2)CCCC1(O)CN1CCC(CO)CC1 (stereo not given),-7.352
2,Cc1cccc(N(C)S(=O)(=O)c2cc(C(=O)O)cs2)c1,112.1
3,COc1ccc(NC(C)c2ccc(C#N)cc2)cc1N1CCCC1=O (stereo not given),11.24
4,CN(C)c1cc(N(C)Cc2cc(C(C)(C)C)n[nH]2)ncn1,2.487
5,Cc1cccc(OC2CCN(C(=O)NCCn3ccnc3)CC2)c1C,-9.4
6,CC(C)N1CCCc2sc(C(=O)NC3CC3)nc21,-0.2474
7,CC(C)N1CCCC(C(=O)NCCCc2cnn(C)c2)C1 (stereo not given),-2.763
8,O=C(O)C[C@@H]1CCN(C(=O)c2cccs2)C[C@@H]1CCN1CCCCC1,-8.603
9,Cc1sc2nc(CCN)nc(N3CC(N4CCCCC4)C3)c2c1C,3.569
10,Cc1cc(C)c(CNC(=O)NC2CCN(C(=O)C(C)C)CC2)c(C)c1,11.56
11,O=C(CC1CC1)N1CCC2(CC1)CN(CCn1cccn1)C(=O)CO2,0.04038
12,CC1(C)OC(=O)N(CCCC(=O)c2ccc(F)cc2)C1=O,116.7
13,Cc1nsc(NC(=O)NC2(CN3CCOCC3)CCCCC2)n1,1.675
14,Cn1ccnc1CN1CCC2(CC1)COCCN(S(C)(=O)=O)C2.O=C(O)C(F)(F)F,104.9
15,CN(Cc1ccco1)[C@@H]1CN(Cc2nccn2C)[C@@H]2CCCO[C@H]12.O=C(O)C(F)(F)F.O=C(O)C(F)(F)F.O=C(O)C(F)(F)F,-0.8776
16,CC(C)N(CCNc1nc(C2CCCC2)nc2c1cnn2C)C(C)C,-18.52
17,Cc1ccn(CCC(=O)NCc2ccco2)n1,113.3
18,O=C1CCC(=O)N1CCN1CCOC(c2ccsc2)C1 (stereo not given),-5.454
19,COCC(=O)NCc1cc(=O)n2c(n1)CN(CC1CC1)CCC2.O=C(O)C(F)(F)F,83.83
20,Cc1oncc1C(=O)N1CCC2(CC1)CC(c1ccccc1)C(=O)N2C (stereo not given),-5.401
21,CC(C)c1ccc(CS(=O)(=O)CC(=O)NCc2ccccc2F)cc1,-59.22
22,c1ccc(OCCSC2=NCCN2)cc1,-0.348
23,Cc1nc(N(C)C)nc(N(C)Cc2cnccn2)c1C,49.18
24,O=C(O)C(F)(F)F.O=C(O)C(F)(F)F.O=C(O)C(F)(F)F.c1coc(CN2CCC3(CC2)COCCN(CCN2CCCC2)C3)c1,10.77
25,Cc1cc(Cn2cc(C#N)c(=O)c3ccccc32)on1,-11.07
26,Cn1cc(N2CCCC(NCc3cccc4c3OCCCO4)C2)cn1 (stereo not given),5.522
27,CN(C)C(=O)COCC1CN(Cc2ccco2)Cc2ncn(C)c21.O=C(O)C(F)(F)F.O=C(O)C(F)(F)F (stereo not given),91.74
28,CN(Cc1ccc2c(c1)OCO2)C(=O)c1ccc(=O)n(C)c1,-0.4136
29,CC(C)CCn1cc(C(=O)NC2CCS(=O)(=O)C2)c2ccccc2c1=O (stereo not given),143.5
30,N#CCCCS(=O)(=O)N1CCCC1CC(=O)c1cccs1 (stereo not given),-18.29
